Measurements reported in PubChem BioAssay (EPA / NIEHS).
Results filed as inconclusive are left out. The source made the active and inactive calls. How the source made its calls, unless noted: active means hit-call score of the fitted dose curve at least 0.9, where 1 is the maximum; inconclusive means response in the unintended direction; inactive means score below 0.9.

Columns and labels:
[1] = biological target: human Peroxisome Proliferator-activated Receptor alpha (PPARa), PPARA (gene 5465) (UniProt Q07869); assay: ATG_PPARa_TRANS: Attagene TRANS-FACTORIAL HepG2 Assay for human Peroxisome Proliferator-activated Receptor alpha (PPARa) (AID 2283001);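 on AC50: potency for gain of reporter signal over DMSO so agonist or activator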
Summary of the method: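 Exposure: 24 h, transiently transfected HepG2 cells. Endpoint: GAL4-UAS reporter mRNA, RT-PCR with capillary electrophoresis fluorescence. Baseline: DMSO; increases fitted.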

[2] = biological target: human Peroxisome Proliferator-activated Receptor delta (PPARd), PPARD (gene 5467) (UniProt Q03181); assay: ATG_PPARd_TRANS: Attagene TRANS-FACTORIAL HepG2 Assay for human Peroxisome Proliferator-activated Receptor delta (PPARd) (AID 2283002)
Summary of the method: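 Measured quantity: GAL4-UAS reporter transcript induction in HepG2 after 24 h chemical dosing, with NR-Gal4 chimeras supplied by transient transfection. Detection by RT-PCR and capillary electrophoresis; upward fit against DMSO.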

[3] = biological target: Peroxisome proliferator-activated receptor gamma (Homo sapiens) (UniProt P37231); assay: ATG_PPARg_TRANS: Attagene TRANS-FACTORIAL HepG2 Assay for human Peroxisome Proliferator-activated Receptor-gamma (PPARg) (AID 2283007)
Summary of the method: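 A TRANS-format multiplexed reporter assay measures activity of an exogenous chimeric NR-Gal4 protein in HepG2 cells. After 24 h of chemical exposure, reporter transcripts are amplified, fluorescently labelled and sized by capillary electrophoresis, with gain of signal scored against DMSO.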

[4] = biological target: Nuclear receptor subfamily 1 group I member 2 (Homo sapiens) (UniProt O75469); assay: ATG_PXR_TRANS: Attagene TRANS-FACTORIAL HepG2 Assay for human Pregnane X Receptor (PXR) (AID 2283008)
Summary of the method: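 Trans-factorial format: exogenous NR-Gal4 fusion activity, not endogenous factor, in transfected human HepG2 liver cells. After 24 h dosing, RNA isolated, reverse-transcribed, amplified and resolved by capillary electrophoresis; induction scored versus DMSO.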

[5] = biological target: Retinoic acid receptor alpha (Homo sapiens) (UniProt P10276); assay: ATG_RARa_TRANS: Attagene TRANS-FACTORIAL HepG2 Assay for human Retinoic Acid Receptor alpha (RARa) (AID 2283005)
Summary of the method: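 HepG2 cells transiently transfected with multiple reporter units expressing chimeric RARα-GAL4 fusion, with GAL4-UAS-driven reporters. After 24 h compound exposure, reporter mRNA induction quantified by RT-PCR and capillary electrophoresis with fluorescent labeling; gain-of-signal fitted relative to DMSO control.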

[6] = biological target: human Retinoic Acid Receptor beta (RARb), RARB (gene 5915) (UniProt P10826); assay: ATG_RARb_TRANS: Attagene TRANS-FACTORIAL HepG2 Assay for human Retinoic Acid Receptor beta (AID 2283004)
Summary of the method: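 Induction of reporter mRNA from a chimeric RARb-Gal4 construct was measured by RT-PCR, FAM labelling, HpaI digestion and capillary electrophoresis. Measurements followed 24 h compound treatment of transiently transfected human HepG2 liver cells, with DMSO as baseline.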

[7] = biological target: human Retinoic Acid Receptor gamma (RARg), RARG (gene 5916) (UniProt P13631); assay: ATG_RARg_TRANS: Attagene TRANS-FACTORIAL HepG2 Assay for human Retinoic Acid Receptor gamma (RARg) (AID 2283009)
Summary of the method: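 Gain-of-signal relative to DMSO is reported from fluorescent capillary electrophoresis of RT-PCR reporter products. These came from HepG2 cells expressing transfected RARg-GAL4 chimeras with UAS reporters, harvested 24 h after dosing.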

[8] = read-out: Intercellular Adhesion Molecule 1 (ICAM1), ICAM1 (gene 3383); assay: BSK_3C_ICAM1: BioMAP Diversity Plus: 3C Assay for Intercellular Adhesion Molecule 1 (ICAM1) Biomarker Activity (AID 2283003; active means hit-call score of the fitted dose curve at least 0.9, where 1 is the maximum; inactive means score below 0.9); details: primary human endothelial cells (HUVEC); actives raise or lower the signal
Summary of the method: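 Using DMSO as baseline, bidirectional curve fitting was applied to ICAM-1 ELISA signals from HUVEC in the 3C system, measured 24 h after compound addition.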

[9] = BSK_3C_Proliferation: Cell Proliferation Assessment in the BioMAP Diversity Plus: 3C Assay (AID 2283006; active means hit-call score of the fitted dose curve at least 0.9, where 1 is the maximum; inactive means score below 0.9;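 on AC50: potency may reflect either rise or fall in cell number versus DMSO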); details: primary human endothelial cells (HUVEC)
Summary of the method: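 Measured here: sulforhodamine B (0.1%) staining of TCA-fixed sub-confluent umbilical vein endothelial cultures 48 h post-dosing, absorbance 560 nm. DMSO served as negative control and baseline; both signal gain and loss were modelled.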

[10] = biological target: human RAR-related Orphan Receptor beta (RORb), RORB (gene 6096) (UniProt Q92753); assay: ATG_RORb_TRANS: Attagene TRANS-FACTORIAL HepG2 Assay for human RAR-related Orphan Receptor beta (RORb) (AID 2283010)
Summary of the method: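 Multiplexed transcription-factor reporter assay: HepG2 cells transiently carrying NR-Gal4/GAL4-UAS constructs, 24 h treatment, mRNA quantified by RT-PCR plus capillary electrophoresis fluorescence; activity scored as induction over DMSO.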

Measured: AC50

human Retinoic Acid Receptor gamma (RARg), RARG (gene 5916), sequence (P13631 whole entry, looked up, the tested form may be a part): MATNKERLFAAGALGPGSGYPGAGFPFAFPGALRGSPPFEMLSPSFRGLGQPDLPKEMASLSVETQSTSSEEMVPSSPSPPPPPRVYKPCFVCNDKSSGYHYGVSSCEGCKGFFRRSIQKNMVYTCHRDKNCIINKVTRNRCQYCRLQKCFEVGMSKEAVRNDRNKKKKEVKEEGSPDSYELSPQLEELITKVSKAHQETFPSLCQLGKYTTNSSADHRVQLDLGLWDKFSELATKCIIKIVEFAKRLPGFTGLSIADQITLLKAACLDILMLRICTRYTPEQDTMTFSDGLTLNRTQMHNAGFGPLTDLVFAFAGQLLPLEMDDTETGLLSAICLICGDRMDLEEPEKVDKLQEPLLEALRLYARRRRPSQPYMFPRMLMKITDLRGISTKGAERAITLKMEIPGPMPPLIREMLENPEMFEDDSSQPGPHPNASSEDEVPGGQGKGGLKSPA
Nuclear receptor subfamily 1 group I member 2 (Homo sapiens), sequence (O75469 whole entry, looked up, the tested form may be a part): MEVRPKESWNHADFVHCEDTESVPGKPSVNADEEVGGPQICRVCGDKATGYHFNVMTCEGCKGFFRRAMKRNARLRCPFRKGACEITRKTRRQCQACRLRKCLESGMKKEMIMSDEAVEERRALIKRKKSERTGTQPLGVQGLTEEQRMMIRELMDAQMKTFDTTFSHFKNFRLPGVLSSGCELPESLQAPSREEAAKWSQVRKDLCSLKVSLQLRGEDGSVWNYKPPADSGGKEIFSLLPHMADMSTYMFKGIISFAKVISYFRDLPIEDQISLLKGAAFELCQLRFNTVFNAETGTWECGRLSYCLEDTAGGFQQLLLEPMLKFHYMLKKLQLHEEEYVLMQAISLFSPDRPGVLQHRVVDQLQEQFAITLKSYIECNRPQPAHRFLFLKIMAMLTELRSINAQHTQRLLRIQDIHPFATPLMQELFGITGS
Peroxisome proliferator-activated receptor gamma (Homo sapiens), sequence (P37231 whole entry, looked up, the tested form may be a part): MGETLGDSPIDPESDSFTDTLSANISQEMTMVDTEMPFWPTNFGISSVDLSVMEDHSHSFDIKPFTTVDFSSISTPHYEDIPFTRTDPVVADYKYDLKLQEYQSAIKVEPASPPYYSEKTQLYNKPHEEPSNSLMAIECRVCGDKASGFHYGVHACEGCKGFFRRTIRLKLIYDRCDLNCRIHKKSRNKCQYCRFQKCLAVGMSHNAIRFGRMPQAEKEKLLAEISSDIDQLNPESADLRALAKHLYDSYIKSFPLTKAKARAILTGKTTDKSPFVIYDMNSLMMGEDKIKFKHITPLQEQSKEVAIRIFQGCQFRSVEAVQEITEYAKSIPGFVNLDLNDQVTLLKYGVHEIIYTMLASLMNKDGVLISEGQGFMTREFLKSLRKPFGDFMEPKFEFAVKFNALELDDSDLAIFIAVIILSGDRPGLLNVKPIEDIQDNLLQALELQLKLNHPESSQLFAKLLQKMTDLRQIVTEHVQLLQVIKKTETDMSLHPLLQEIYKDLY
human Peroxisome Proliferator-activated Receptor alpha (PPARa), PPARA (gene 5465), sequence (Q07869 whole entry, looked up, the tested form may be a part): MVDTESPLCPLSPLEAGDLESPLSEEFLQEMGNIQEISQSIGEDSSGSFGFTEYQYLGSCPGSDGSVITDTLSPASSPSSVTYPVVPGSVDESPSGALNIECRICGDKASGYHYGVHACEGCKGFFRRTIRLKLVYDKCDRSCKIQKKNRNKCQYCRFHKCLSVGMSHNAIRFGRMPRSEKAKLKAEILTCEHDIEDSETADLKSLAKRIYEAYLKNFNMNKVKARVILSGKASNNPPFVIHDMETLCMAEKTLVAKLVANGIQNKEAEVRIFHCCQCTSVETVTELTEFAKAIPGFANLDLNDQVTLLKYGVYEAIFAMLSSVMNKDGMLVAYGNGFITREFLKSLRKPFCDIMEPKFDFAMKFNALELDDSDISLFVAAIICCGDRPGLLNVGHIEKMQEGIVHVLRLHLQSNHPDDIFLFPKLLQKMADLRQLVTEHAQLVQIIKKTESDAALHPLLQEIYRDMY
human Peroxisome Proliferator-activated Receptor delta (PPARd), PPARD (gene 5467), sequence (Q03181 whole entry, looked up, the tested form may be a part): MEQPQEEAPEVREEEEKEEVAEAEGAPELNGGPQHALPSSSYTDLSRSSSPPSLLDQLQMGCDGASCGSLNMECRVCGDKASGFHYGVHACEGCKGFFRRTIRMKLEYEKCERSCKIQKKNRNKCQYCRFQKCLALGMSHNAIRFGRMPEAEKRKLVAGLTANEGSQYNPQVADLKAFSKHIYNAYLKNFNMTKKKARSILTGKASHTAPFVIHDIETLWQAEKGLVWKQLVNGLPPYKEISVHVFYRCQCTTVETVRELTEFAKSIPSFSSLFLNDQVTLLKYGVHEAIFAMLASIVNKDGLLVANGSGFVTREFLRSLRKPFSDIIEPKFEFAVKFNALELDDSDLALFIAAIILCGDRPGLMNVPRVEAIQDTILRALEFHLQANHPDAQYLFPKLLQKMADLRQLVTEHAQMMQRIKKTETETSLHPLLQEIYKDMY
human Retinoic Acid Receptor beta (RARb), RARB (gene 5915), sequence (P10826 whole entry, looked up, the tested form may be a part): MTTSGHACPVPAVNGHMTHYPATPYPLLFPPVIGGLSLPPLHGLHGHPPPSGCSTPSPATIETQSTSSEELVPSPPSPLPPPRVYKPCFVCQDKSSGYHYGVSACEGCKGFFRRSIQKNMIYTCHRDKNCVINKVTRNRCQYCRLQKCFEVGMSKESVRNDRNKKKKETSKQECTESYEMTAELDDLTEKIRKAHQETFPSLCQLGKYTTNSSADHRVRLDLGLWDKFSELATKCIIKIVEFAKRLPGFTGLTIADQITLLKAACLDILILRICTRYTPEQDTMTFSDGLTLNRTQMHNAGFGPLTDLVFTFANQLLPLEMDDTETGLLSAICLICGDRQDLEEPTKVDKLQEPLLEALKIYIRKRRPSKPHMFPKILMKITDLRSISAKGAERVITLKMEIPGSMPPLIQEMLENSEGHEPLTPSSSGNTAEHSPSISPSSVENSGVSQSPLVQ
human RAR-related Orphan Receptor beta (RORb), RORB (gene 6096), sequence (Q92753 whole entry, looked up, the tested form may be a part): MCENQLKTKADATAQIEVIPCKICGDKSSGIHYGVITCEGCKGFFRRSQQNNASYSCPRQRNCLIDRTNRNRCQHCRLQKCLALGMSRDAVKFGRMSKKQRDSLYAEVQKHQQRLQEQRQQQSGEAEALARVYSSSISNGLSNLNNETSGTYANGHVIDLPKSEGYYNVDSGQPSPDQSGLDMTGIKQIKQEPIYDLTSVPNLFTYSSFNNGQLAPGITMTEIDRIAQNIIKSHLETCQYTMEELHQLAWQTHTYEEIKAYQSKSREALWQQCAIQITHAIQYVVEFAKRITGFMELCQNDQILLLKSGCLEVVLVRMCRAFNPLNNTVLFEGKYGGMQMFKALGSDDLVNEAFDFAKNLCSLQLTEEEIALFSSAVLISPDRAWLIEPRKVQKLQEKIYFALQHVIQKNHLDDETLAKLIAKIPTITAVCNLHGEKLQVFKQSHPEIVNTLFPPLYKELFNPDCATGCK
Retinoic acid receptor alpha (Homo sapiens), sequence (P10276 whole entry, looked up, the tested form may be a part): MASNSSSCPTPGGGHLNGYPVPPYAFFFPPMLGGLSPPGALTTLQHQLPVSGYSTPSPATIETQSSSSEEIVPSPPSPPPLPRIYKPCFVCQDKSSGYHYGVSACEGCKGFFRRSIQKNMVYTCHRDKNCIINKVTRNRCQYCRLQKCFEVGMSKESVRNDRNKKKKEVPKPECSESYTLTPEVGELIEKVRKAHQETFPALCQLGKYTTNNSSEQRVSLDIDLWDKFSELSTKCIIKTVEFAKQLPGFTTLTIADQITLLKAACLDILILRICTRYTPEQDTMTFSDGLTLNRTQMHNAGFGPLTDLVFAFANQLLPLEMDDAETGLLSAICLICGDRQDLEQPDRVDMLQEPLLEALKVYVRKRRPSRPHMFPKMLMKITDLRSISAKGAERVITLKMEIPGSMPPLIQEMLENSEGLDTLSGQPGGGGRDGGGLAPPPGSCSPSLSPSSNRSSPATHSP

C=CC(=O)OCCOC1C2CCC1C1CC=CC12 (stereo unspecified)
inactive: [1] | [2] | [3]

NC(=O)N=NC(N)=O
inactive: [1] | [2] | [3] | [4]

CC(=O)[C@@]1(O)CC[C@H]2[C@@H]3C[C@H](C)C4=CC(=O)C=C[C@]4(C)[C@@]3(F)[C@@H](O)C[C@@]21C
inactive: [1] | [2] | [5] | [4]

O=C1CCCCCCCCCCC(=O)OCCO1
inactive: [1] | [6] | [5] | [3] | [4] | [7]

O=C1OC(=O)c2cc(Oc3ccc4c(c3)C(=O)OC4=O)ccc21
inactive: [1] | [6]

Cc1ccccc1C
inactive: [1] | [6] | [5] | [3] | [7]

CCOC(=O)CC(C(C)=O)C(C)=O
inactive: [1] | [2] | [4]

COc1ccc2nc(N)sc2c1
inactive: [1] | [8] | [9] | [3] | [4] | [7] | [10]

CCCCCCCCCCC=CC#N
inactive: [2] | [10]
active: [1] 38 µM | [3] 28.2 µM

CCOC(=O)Cc1cccc2ccccc12
active: [3] 44.5 µM
inactive: [1] | [6] | [5] | [4] | [7]

CC=CC(F)(F)C(F)(F)C(F)(F)F
inactive: [1] | [2] | [4]

CN1C(=O)N(C)C(O)C1O (stereo unspecified)
inactive: [1] | [8] | [9] | [3]

COCCCOCCCOC
inactive: [1] | [2] | [4]

CC/C=C\CCOC(=O)CCCCC
inactive: [1] | [6] | [5] | [4]

OCCNCc1ccccc1
inactive: [1] | [2] | [10]

NC(CO)(CO)CO
inactive: [1] | [6]

CCCCCC/C=C\CCCCCCCC(=O)O
inactive: [1] | [2] | [3] | [10]

C1=Cc2ccccc2C1
active: [3] 67.4 µM
inactive: [1] | [2] | [7] | [10]

O=C(Nc1ccccc1SSc1ccccc1NC(=O)c1ccccc1)c1ccccc1
active: [1] 23.4 µM | [9] 5.29 µM | [4] 8.27 µM
inactive: [8]

CCCCCCCOC(=O)CCC
inactive: [1] | [2] | [7]

CCN(CCC#N)c1ccc(N=Nc2c(Cl)cc([N+](=O)[O-])cc2Cl)cc1
active: [4] 1.05 µM
inactive: [1] | [2] | [7]

COCCOCCOCCOCCOC
inactive: [1] | [2] | [4]

COC(=O)/C=C/C(C)=C\C=C\C(C)=C\C=C\C=C(C)\C=C\C=C(C)\C=C\C(=O)O
inactive: [1] | [2] | [4]

O=C(Nc1ccccc1)c1ccccc1O
inactive: [1] | [2] | [4] | [7]

C=CC(=O)OCC(Br)CBr (stereo unspecified)
inactive: [10]
active: [1] 144 µM | [8] 30.1 µM | [9] 9.42 µM | [4] 100 µM

CCCCCCCCO[C@@H]1O[C@H](CO)[C@@H](O)[C@H](O)[C@H]1O
inactive: [1] | [2] | [4]

CN(C)c1ccc(C(=N)c2ccc(N(C)C)cc2)cc1
inactive: [1] | [2] | [4] | [7]

CC(C)CCCCCOC(=O)CCS
active: [1] 9.41 µM | [4] 27.1 µM
inactive: [2] | [3] | [10]

CCC(C)C=O (stereo unspecified)
inactive: [1] | [2] | [4]

C[C@]12C=CC(=O)C=C1CC[C@@H]1[C@@H]2[C@@H](O)C[C@@]2(C)[C@H]1CC[C@]2(O)C(=O)CO
inactive: [1] | [2] | [10]
active: [4] 25.9 µM

CCCCCCCC[N+](C)(CCCCCCCC)CCCCCCCC
inactive: [1] | [6] | [5] | [3] | [7]

NC(=O)OCC(COC(N)=O)c1ccccc1
inactive: [1] | [2] | [4] | [10]

CC(C)COC(=O)C=Cc1ccccc1
inactive: [1] | [2] | [10]
active: [4] 29.4 µM

O=c1c2ccccc2oc2ccccc12
active: [4] 27.3 µM
inactive: [1] | [8] | [6] | [9] | [7]

c1ccc2c(c1)ccc1cc3c(ccc4ccccc43)cc12
inactive: [1] | [8] | [9] | [4] | [7] | [10]

O=C1CC2CC1C1CCCC21 (stereo unspecified)
inactive: [1] | [2] | [4] | [7] | [10]

[Cl][Nd]([Cl])[Cl]
inactive: [1] | [2] | [4] | [7]

NC(=O)c1ccccc1O
inactive: [1] | [2] | [4]

O=[N+]([O-])c1ccc(CO)cc1
inactive: [1] | [2] | [4]

O=Nc1ccc(O)cc1
inactive: [1] | [8] | [6] | [9]

N#[N+]c1ccc2c(S(=O)(=O)[O-])cccc2c1O
inactive: [1] | [8] | [9] | [7] | [10]

O=c1[nH]nc(-c2ccc([N+](=O)[O-])o2)o1
inactive: [1] | [2] | [4]

OC1OCCOC1O (stereo unspecified)
inactive: [1] | [6] | [10]

Nc1nc2ccccc2[nH]1
inactive: [1] | [6] | [3] | [4]
